{
  "source": "PubChem BioAssay (NCATS)",
  "note": "Inconclusive results are not listed. Unmarked numbers belong to inactive results. The source made the active and inactive calls. Calls come from the whole dose curve; as a rule, active = well fitted cell-killing curve with a large enough effect; inconclusive = small, poorly fitted or top-dose-only effect, or effect the other way; inactive = no such curve, though single readings can be large or run the other way. Potency is the fitted concentration of half-maximal effect.",
  "data": [
    {"assay": "Viability qHTS for spleen associated tyrosine kinase inhibitor (SYKi) naive MV4-11 cells (AID 1963823); note: nearly all actives have a fitted effect of over 40% in size", "conditions": "MV4-11 AML viability, CellTiter-Glo luminescence, 72 h; series mostly up to 45 µM", "outline": "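CellTiter-Glo luminescence, 10 min room-temperature incubation, gave viability. Cells: naive MV4-11 (500/well), treated 72 hr at 37 C, 5% CO2.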", "values": [
      {"compound": "Cc1cc(C(=O)N2Cc3cnn(C)c3Nc3ccccc32)ccc1CNC(=O)N1CCN(Cc2cc(O)cc(O)c2)CC1", "Potency": "inactive"},
      {"compound": "COc1c(F)cccc1C(=O)N1C[C@@H](C)CC[C@H]1CNc1ccc(Br)cn1", "Potency": "9.2 µM (active)"},
      {"compound": "COc1ccccc1OCCNCC(O)CCOc1cccc2[nH]c3ccccc3c12", "note": "(configuration not stated)", "Potency": "9.2 µM (active)"},
      {"compound": "COc1ccccc1-c1cc(Nc2cccc(CS(N)(=O)=O)c2)ncn1", "Potency": "9.2 µM (active)"},
      {"compound": "CC1(C)CC2C(O)C3=C(CC(C)(O)C2C1)C(=O)OC3O", "note": "(configuration not stated)", "Potency": "inactive"},
      {"compound": "O=C(O)c1ccnc(-c2cc(C(=O)NCCc3ccccc3)ccn2)c1", "Potency": "inactive"},
      {"compound": "CC(C)C(CO)Nc1nc(Nc2cc(N)cc(Cl)c2)c2ncn(C(C)C)c2n1", "note": "(configuration not stated)", "Potency": "0.517 µM (active)"},
      {"compound": "CC(C)(C(=O)NCC(F)(F)C(F)(F)F)C(=O)NC1C(=O)Nc2ccccc2-c2ccccc21", "note": "(configuration not stated)", "Potency": "14.6 µM (active)"},
      {"compound": "C[C@@H]1CC[C@]2(C(=O)O[C@@H]3O[C@H](CO[C@@H]4O[C@H](CO)[C@@H](O[C@@H]5O[C@@H](C)[C@H](O)[C@@H](O)[C@H]5O)[C@H](O)[C@H]4O)[C@@H](O)[C@H](O)[C@H]3O)CC[C@]3(C)C(=CCC4[C@@]5(C)C[C@@H](O)[C@H](O)[C@@](C)(CO)C5CC[C@]43C)C2[C@H]1C", "note": "(some centres not stated)", "viability (% of control)": "87.5% [at 9.25 µM]"},
      {"compound": "C=C1CC[C@@H]2[C@@](C)(CO[C@@H]3O[C@H](CO)C(O)[C@H](O)C3O)[C@H](O)CC[C@@]2(C)[C@@H]1CC/C(C)=C/CO", "note": "(some centres not stated)", "viability (% of control)": "93.2% [at 9.25 µM]"},
      {"compound": "CN1C/C=C/CCOc2cccc(c2)-c2ccnc(n2)Nc2cccc(c2)C1", "Potency": "0.417 µM (active)"},
      {"compound": "COc1cc(/C=C/C(=O)OC[C@H]2O[C@@](CO)(O[C@H]3O[C@H](CO)[C@@H](O)[C@H](O)[C@H]3O)[C@@H](OC(=O)/C=C/c3ccc(O)c(OC)c3)[C@@H]2O)ccc1O", "Potency": "inactive"}
    ]}
  ]
}
